Measurements reported in ChEMBL document CHEMBL1157539, “Thousands of chemical starting points for antimalarial lead identification” (Nature, 2010).

What follows are compounds tested on HepG2 (assay: GSK_TCMDC: Percent inhibition of human HepG2 cell line. Test compounds present at 10uM.).
Format: functional
Work on `Cc1ccc(CC(C)NCC(O)c2cccc(Cl)c2)cc1F.Cl` (stereo not drawn) yielded an Inhibition of 1%.
`CNCCN(C)C(=O)Oc1c(Cl)c(C)nc(C)c1-c1ccc(Oc2ccc(OC(F)(F)F)cc2)cc1.Cl` was tested, and the Inhibition was 0%.
Work on `COC(=O)c1ccc(CC(C)NCC(O)c2cccc(OCc3ccccc3)c2)cc1.Cl` (stereo not drawn) yielded an Inhibition of 11%.
`COC(=O)c1ccc(CC(C)NCC(O)c2cccc(I)c2)cc1` (stereo not drawn) gave an Inhibition of 15%.
`CC(C)CNCc1cccc(-c2ccc(CN(C(=O)c3cccs3)C3CCN(Cc4ccccc4)CC3)cc2)c1.O=C(O)C(F)(F)F` showed an Inhibition of 22%.
With `Oc1ccc(CN2CCN(CCOC(c3ccccc3)c3ccccc3)CC2)cc1Cl` the Inhibition was 7%.
`Cc1c(C(=O)NC2CCC(CN3CCC(c4c[nH]c5ccccc45)CC3)CC2)cnn1-c1c(Cl)cc(Cl)cc1Cl` (stereo not drawn) was tested, and the Inhibition was 53%.
In the case of `C#CCN1CCC2=C(C1)c1c(O)cc(C(C)CCCc3ccc(F)cc3)cc1OC2(C)C` (stereo not drawn), the Inhibition is reported as 1%.
In the case of `COC(=O)c1ccc(CC(C)NCC(O)c2cccc(C(F)(F)F)c2)cc1.Cl` (stereo not drawn), the Inhibition is reported as 0%.
`NC(=O)CN1CC=C(c2c[nH]c3ccc(Br)cc23)CC1` showed an Inhibition of 30%.
Compound `O=C(Nc1ccc(CN2CCC(c3c[nH]c4ccc(O)cc34)CC2)cc1)c1ccc(-c2ccccc2)cc1` has an Inhibition of 33%.
Compound `COCCNCc1cccc(-c2cccc(CN(C(=O)Nc3ccccc3)C3CCN(Cc4ccccc4)CC3)c2)c1.O=C(O)C(F)(F)F` has an Inhibition of 28%.
For `COc1ccc(CCNCc2ccc3c(C)cc(N)nc3c2)cc1`, the Inhibition was 12%.
Compound `COc1cccc(CC(C)NCC(O)c2cccc(Cl)c2)c1.Cl` (stereo not drawn) has an Inhibition of 7%.
Compound `O=C(NC1CCC(CN2CCC(c3c[nH]c4ccccc34)CC2)CC1)c1cc(-c2ccccc2Cl)oc1C(F)(F)F` (stereo not drawn) has an Inhibition of 24%.
For `CCc1ccc(CC(C)NCC(O)c2ccccc2)cc1.O` (stereo not drawn), the Inhibition was 0%.
In the case of `Cc1nc(-c2ccc(-c3ccc(C(=O)Nc4ccc5c(c4)C4(CCNCC4)CO5)cc3)c(C)c2)no1.Cl`, the Inhibition is reported as 37%.
Work on `CC[C@H]1CN2CC[C@@H]1C[C@H]2[C@H](O)c1cc(-c2cccnc2)nc2ccc(OC)cc12.Cl` yielded an Inhibition of 20%.
`Br.CC[C@H]1CN2CC[C@H]1C[C@H]2[C@H](O)c1ccnc2ccc(OC)cc12` gave an Inhibition of 0%.
Compound `CC(Cc1ccc(OCCOc2ccccc2)cc1)NCC(O)c1cccc(Cl)c1` (stereo not drawn) has an Inhibition of 12%.
Compound `CCC(C)CN1CCC(N(C)c2cc(NC(=O)c3cccc(C)c3)ccn2)CC1.O=C(O)C(F)(F)F` (stereo not drawn) has an Inhibition of 1%.
Work on `COC(=O)c1ccc(CC(C)NCC(O)c2cccc(C(F)(F)F)c2)c(Cl)c1` (stereo not drawn) yielded an Inhibition of 0%.
Work on `CC(C)CNCc1ccc(-c2cccc(CN(C(=O)NC3CCCCC3)C3CCN(Cc4ccccc4)CC3)c2)cc1.O=C(O)C(F)(F)F` yielded an Inhibition of 20%.
Compound `CN1CCC(N(C)c2nccc(N3CCN(Cc4cncn4Cc4ccccc4)CC3)n2)CC1` has an Inhibition of 15%.
`COCCNCc1cccc(-c2ccc(CN(C(=O)Nc3ccccc3)C3CCN(Cc4ccccc4)CC3)cc2)c1.O=C(O)C(F)(F)F` showed an Inhibition of 25%.
`O=C(/C=C/c1ccc(Cl)c(Cl)c1)N1CCC(CN2CCC(c3c[nH]c4ccc(NS(=O)(=O)c5cccs5)cc34)CC2)CC1` showed an Inhibition of 17%.
For `OC(CNCc1ccccc1OC(F)F)c1cccc(C(F)(F)F)c1` (stereo not drawn), the Inhibition was 2%.
Compound `O=C(NC1CCC(CN2CCC(c3c[nH]c4ccccc34)CC2)CC1)c1csc(-c2cccc(Cl)c2Cl)n1` (stereo not drawn) has an Inhibition of 34%.
Compound `Oc1ccc(CN2CCN(CCOC(c3ccc(F)cc3)c3ccc(F)cc3)CC2)cc1Cl` has an Inhibition of 19%.
Work on `COC(=O)c1ccc(CC(C)NCC(O)c2cccc(C(F)(F)F)c2)c(OC)c1` (stereo not drawn) yielded an Inhibition of 5%.
`COc1ccc(C(=O)C2CC2CN2CC=C(c3c(C)[nH]c4ccccc34)CC2)cc1` (stereo not drawn) gave an Inhibition of 16%.
Compound `CC(Cc1ccc(OCc2ccccc2)c(Cl)c1)NCC(O)c1cccc(C(F)(F)F)c1` (stereo not drawn) has an Inhibition of 0%.
Compound `CC[C@H]1CN2CC[C@@H]1C[C@H]2[C@H](O)c1cc(N2CCC(C)CC2)nc2ccc(OC)cc12` has an Inhibition of 16%.
Compound `COc1ccc(C(=O)C2CC2CN2CC=C(c3c[nH]c4cccc(Br)c34)CC2)cc1.O=C(O)C(F)(F)F` (stereo not drawn) has an Inhibition of 32%.
`CC(=O)C1(c2ccccc2)CCN(CCC(NC(=O)c2cc(C(F)(F)F)cc(C(F)(F)F)c2)c2ccc(Cl)c(Cl)c2)CC1.Cl` (stereo not drawn) showed an Inhibition of 9%.
For `CCCCCCC(C)c1cc(O)c2c(c1)OC(C)(C)c1ccncc1-2.Cl` (stereo not drawn), the Inhibition was 0%.
Work on `CCOc1ccc2nccc([C@@H](O)[C@@H]3C[C@@H]4CCN3C[C@@H]4CC)c2c1.Cl` [ETHYLHYDROCUPREINE HYDROCHLORIDE] yielded an Inhibition of 24%.
Work on `COC(=O)c1ccc(CC(C)NCC(O)c2ccc(Cl)c(Cl)c2)cc1` (stereo not drawn) yielded an Inhibition of 0%.
